# Assay results as given in PubChem BioAssay (NCATS).
# Results filed as inconclusive are left out. Values without a mark were called inactive. The call rests on the fitted dose curve; in most records, active means well fitted cell-killing curve with a large enough effect; inconclusive means small, poorly fitted or top-dose-only effect; inactive means flat fitted curve, though single readings scatter.
# Assay: qHTS of pediatric cancer cell lines to identify multiple opportunities for drug repurposing: Primary screen for BT-37 cells (AID 1347094);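 further: plate controls were DMSO for no effect and bortezomib for full effect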
# Conditions: BT-37 viability, CellTiter-Glo luminescence, 48 h; series mostly up to 57.3 µM; activity change, negative = cytotoxic: at the top concentration
# Summary of the method: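 Cells seeded at 500-1,000 cells/well in growth media, rested 5 hours at 37 degrees C, 5% CO2, then dosed; MIPE compounds at 11-point (from 0.78 nM) and NPC at 8-point (from 0.59 nM) final concentrations. Viability by CellTiter-Glo luminescence after 48 hours.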
row,Structure (SMILES),"activity change, negative = cytotoxic"
1,C=CCn1c(=O)n([C@@H]2O[C@H](CO)[C@@H](O)[C@H]2O)c2nc(N)[nH]c(=O)c21,5.88%
2,O=C1c2c(O)cccc2Cc2cccc(O)c21,4.57%
3,CC1(C)OC(=O)NC1=O,1.6%
4,CCOc1ccc2ccccc2c1C(=O)N[C@@H]1C(=O)N2[C@@H]1SC(C)(C)[C@@H]2C(=O)O,14.5%
5,CC1CC(OC(=O)C(O)c2ccccc2)CC(C)(C)N1C (centres undefined),9.97%
6,OCC(CO)N[C@H]1C[C@](O)(CO)[C@@H](O)[C@H](O)[C@H]1O,0.118%
7,CCn1cc(C(=O)O)c(=O)c2cnc(N3CCNCC3)nc21,2.52%
8,CC1(C)CO[C@@H](CC(=O)O)CN1,4.51%
9,CCCCC(CC)COC(=O)c1ccccc1O (centres undefined),7.2%
10,CCN(CC)C(=O)Nc1ccc(OCC(O)CNC(C)(C)C)c(C(C)=O)c1 (centres undefined),16.7%
11,C[C@@H]1CC[C@@]2(OC1)O[C@H]1C[C@H]3[C@@H]4CC[C@H]5C[C@@H](O)CC[C@]5(C)[C@H]4CC(=O)[C@]3(C)[C@H]1[C@@H]2C,3.33% [at 6.03 µM]
12,C[C@@H]1CN(c2c(F)c(F)c3c(=O)c(C(=O)O)cn(C4CC4)c3c2F)C[C@H](C)N1,18.2% [at 20.1 µM]
13,Cc1ccc(C(C)C)cc2c(C)ccc1-2,12%
14,Cc1cc(O)cc2c1O[C@](C)(CCC[C@H](C)CCC[C@H](C)CCCC(C)C)CC2,2.87%
15,COc1ccc(S(=O)(=O)Nc2nnc(CC(C)C)s2)cc1,4.65%
16,CCCCN1CCCC[C@H]1C(=O)Nc1c(C)cccc1C,-12.7%
17,CC(=O)CCC(=O)O,15.5%

row,Structure (SMILES),"activity change, negative = cytotoxic"
1,CN(C)CC[C@@H](c1ccc(Cl)cc1)c1ccccn1,1.84%
2,NC(=O)NC(=O)Cc1ccccc1,4.75%
3,CC1=C(C/C=C(\C)CCC[C@H](C)CCC[C@H](C)CCCC(C)C)C(=O)c2ccccc2C1=O,5.78%
4,COc1ccccc1O,18% [at 116 µM]
5,Nc1nc2c(ncn2CCC(CO)CO)c(=O)[nH]1,3.24%
6,N[C@H]1C(O)O[C@H](CO)[C@@H](O)[C@@H]1O (some centres undefined),4.04%
7,C[C@@H](O)[C@H](N)C(=O)O,26.7% [at 20.1 µM]
8,CC1(C)[C@@H]2CC[C@@]1(C)C(=O)C2,15%
9,C[C@@H]1CCN(C(=O)[C@H](CCCN=C(N)N)NS(=O)(=O)c2cccc3c2NC[C@H](C)C3)[C@@H](C(=O)O)C1,4.24%
10,Nc1ccc(S(=O)(=O)Nc2ccccc2)cc1,5.56%
11,Oc1cccc(O)c1,12.9%
12,NCCNCCNCCNCCN,7.77% [at 11.5 µM]
13,C[C@H](N)[C@H](O)c1cccc(O)c1,16%
14,O=C(Oc1ccccc1C(=O)O)c1ccccc1O,10.9%
15,Nc1ccc(S(=O)(=O)NC(=O)c2ccccc2)cc1,3.83%
16,Cc1cc2nc3c(=O)[nH]c(=O)nc-3n(C[C@H](O)[C@H](O)[C@H](O)CO)c2cc1C,7.21% [at 20.1 µM]
17,O=C1O[C@H]([C@@H](O)CO)C(O)=C1O,13%
